# Data published in PubChem BioAssay (Tox21).
# Results filed as inconclusive are left out. A call without a number means that no potency is given here. The source made the active and inactive calls. The call rests on the fitted dose curve; in most records, active means well fitted inhibition curve with a large enough effect in the signal ratio in the repeat runs (not every such curve was filed as active); inconclusive means weak or mixed curves, or effect the other way; inactive means no such curve, though single readings can be large or run the other way; the % refers to the signal ratio.
# Molecular target: Glucocorticoid receptor (Homo sapiens) (UniProt P04150)
# Assay: qHTS assay to identify small molecule antagonists of the glucocorticoid receptor (GR) signaling pathway (AID 720692)
# Conditions: GR-bla HeLa, beta-lactamase FRET ratio, dexamethasone-stimulated, 18 h; series mostly up to 58.5 µM; activity change, negative = inhibition: at the top concentration
# Description: U.S. Tox21 Program National Center for Advancing Translational Sciences [NCATS] NIH Chemical Genomics Center [NCGC] U.S. Environmental Protection Agency [EPA] National Institutes of Environmental Health Sciences [NIEHS] National Toxicology Program [NTP] U.S. Food and Drug Administration [FDA] Tox21 Assay Overview: The Glucocorticoid receptor (GR) is one of the members of the nuclear receptor family of ligand-dependent transcription factors. GR plays a critical role in carbohydrate, protein and lipid metabolisms and programmed cell death. CellSensor GR-bla HeLa cell line (Invitrogen) contains a beta-lactamase reporter gene under the control of the glucocorticoid response element stably integrated into HeLa cells, a cervical cancer cell line that expresses glucocorticoid receptor. The activation of the reporter gene under culture conditions can be detected by fluorescence intensity. This cell line has been used to screen the Tox21 10K compound library and to identify the compounds that inhibit the GR signaling.
# Tox21 Assay Protocol Summary: The GR-bla HeLa cells were dispensed at 1500 cells/5 ul/well in 1536-well black wall/clear bottom plates using a Multidrop Combi (ThermoFisher Scientific, Waltham, MA) dispenser. After the assay plates were incubated at a 37 C/5% CO2 incubator for 4 hours, 23 nL of compounds dissolved in DMSO, positive controls or DMSO only was transferred to the assay plate by a pintool station (Kalypsys, San Diego, CA), followed by addition of 1 uL of dexamethasone (5 nM, final concentration in the well). The plates were incubated at 37 C for 18 hours. After 1 uL of LiveBLAzerTM B/G FRET substrate was added using a Flying Reagent Dispenser (Aurora Discovery, San Diego, CA), the plates were incubated at room temperature for 2 hours, and fluorescence intensity was measured by an Envision plate reader (PerkinElmer, Shelton, CT).
# Potency means the concentration at half of the fitted maximal effect.
# Glucocorticoid receptor (Homo sapiens), sequence (P04150 whole entry, looked up): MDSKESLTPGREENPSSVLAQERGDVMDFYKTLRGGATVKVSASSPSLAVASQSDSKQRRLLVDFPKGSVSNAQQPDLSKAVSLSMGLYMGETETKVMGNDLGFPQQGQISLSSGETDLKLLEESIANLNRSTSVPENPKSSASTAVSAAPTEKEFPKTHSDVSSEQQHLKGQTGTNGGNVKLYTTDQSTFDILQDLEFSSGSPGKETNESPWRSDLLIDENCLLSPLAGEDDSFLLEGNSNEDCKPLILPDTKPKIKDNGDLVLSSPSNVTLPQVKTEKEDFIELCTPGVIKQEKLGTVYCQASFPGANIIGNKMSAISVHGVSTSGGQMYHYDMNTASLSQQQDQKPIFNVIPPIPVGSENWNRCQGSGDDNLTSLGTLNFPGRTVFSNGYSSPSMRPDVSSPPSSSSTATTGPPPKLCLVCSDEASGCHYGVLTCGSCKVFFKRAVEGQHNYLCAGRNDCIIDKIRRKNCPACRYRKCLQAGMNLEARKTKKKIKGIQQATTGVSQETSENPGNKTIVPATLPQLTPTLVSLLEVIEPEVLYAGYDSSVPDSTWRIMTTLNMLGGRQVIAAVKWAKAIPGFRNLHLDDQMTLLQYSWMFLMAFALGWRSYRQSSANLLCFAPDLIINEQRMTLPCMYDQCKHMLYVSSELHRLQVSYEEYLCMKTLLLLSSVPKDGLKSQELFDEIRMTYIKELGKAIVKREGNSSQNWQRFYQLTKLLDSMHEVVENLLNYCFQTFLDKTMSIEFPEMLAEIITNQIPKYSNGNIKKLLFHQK
Compound,"activity change, negative = inhibition",Potency
CN(C)/N=N/c1nc[nH]c1C(N)=O,-4.74% (inactive),
c1ccc2c(c1)ccc1cc3c(ccc4ccccc43)cc12,,inactive
CCCCCCC(C)O (stereo not given),,inactive
COc1ccc2nc(N)sc2c1,,inactive
CN1CCOCC1,,inactive
c1ccc2c(c1)ccc1ncccc12,,inactive
CC1(C)OC(=O)NC1=O,,inactive
O=C(O)CCCC(=O)O,,inactive
COC(=O)c1ccc(C)cc1,,inactive
COc1ccc(C(=O)c2ccccc2O)c(O)c1,-13.5% [at 27 µM] (inactive),
Cc1ccc2c(c1)C(=O)OC2=O,,inactive
O=C(O)c1cc(=O)[nH]c(=O)[nH]1,-10.1% (inactive),
NC[C@H](O)c1ccc(O)c(O)c1,,inactive
Oc1ccc(C(c2ccc(O)cc2)C(Cl)(Cl)Cl)cc1,,21.9 µM (active)
C=C[Si](OCCOC)(OCCOC)OCCOC,-1.09% [at 78.9 µM] (inactive),
Cc1ccc([N+](=O)[O-])c(C)c1,,inactive
OCCNCCO,,inactive
Cc1ccc(S(=O)(=O)NCl)cc1,,inactive
c1ccc2ncccc2c1,,inactive
Cc1ccc(S(=O)(=O)O)cc1C,,inactive

Compound,"activity change, negative = inhibition",Potency
C=CCCCCCCCCCC,-20.8% (inactive),
CC(C)(C)c1cccc(C(C)(C)C)c1O,0.307% (inactive),
CCCCCCOCCOCCO,,inactive
O=Cc1ccccc1C=O,,6.16 µM (active)
Cc1cccc(Nc2ccccc2C(=O)O)c1C,,inactive
C=C1C[C@H]2[C@@H]3C=C(C)C4=CC(=O)CC[C@]4(C)[C@H]3CC[C@]2(C)[C@@]1(OC(C)=O)C(C)=O,-22.3% (inactive),
FC(F)(F)C(Cl)Br (stereo not given),8.02% (inactive),
CC[C@]12CCCN3CCc4c(n(c5ccccc45)[C@@](O)(C(=O)OC)C1)[C@@H]32,-2.33% (inactive),
[Na+],5.39% (inactive),
Nc1ccc(N)c(Cl)c1,5.48% (inactive),
C[C@]12CC[C@@H]3c4ccc(O)cc4CC[C@H]3[C@@H]1CC[C@H]2O,,6.27 µM (active)
Brc1nc2ccccc2s1,,inactive
OC[C@H]1O[C@@H]2O[C@H]3[C@H](O)[C@@H](O)[C@@H](O[C@H]4[C@H](O)[C@@H](O)[C@@H](O[C@H]5[C@H](O)[C@@H](O)[C@@H](O[C@H]6[C@H](O)[C@@H](O)[C@@H](O[C@H]7[C@H](O)[C@@H](O)[C@@H](O[C@H]1[C@H](O)[C@H]2O)O[C@@H]7CO)O[C@@H]6CO)O[C@@H]5CO)O[C@@H]4CO)O[C@@H]3CO,,inactive
CCC/C=C/C=O,,inactive
NCCOCCO,,inactive
COC(=O)CC(=O)OC,,inactive
CC(C)[N+](C)(CCOC(=O)C1c2ccccc2Oc2ccccc21)C(C)C,,inactive
CC(=O)Nc1ccc2c(c1)Cc1cc(NC(C)=O)ccc1-2,,inactive
Oc1c(Cl)ccc(Cl)c1Cl,,inactive
IC(I)I,,inactive
